The list is a sample of the results.
aSyn 5UTR act – Activators via SNCA 5'UTR binding, MLPCN; activity score, % (tested at 7.5 µM), hits read low; alpha-synuclein 5'UTR reporter, activators screen; AID 1814, 2009; 300,000 tested, 7.1% active; in the data active = activity score below about -60%
Active calls of the source: *.

SMILES	aSyn 5UTR act
CCOC(=O)c1c(-c2ccccc2)nc2cc(C)ccn12	-104*
c1ccc(-n2cnc3cc(NCc4ccco4)ccc32)cc1	-161*
CS(=O)(=O)c1ccc2nc(NC(=O)c3ccccc3Br)sc2c1	-104*
Clc1cccc(-c2nc(-c3ccccn3)no2)c1	93
NNC(=O)c1nn(-c2ccccc2)cc1O	83
Cc1ccc2nsnc2c1S(=O)(=O)N(CCO)Cc1cc2cc3c(cc2[nH]c1=O)OCCO3	-90*
O=C(c1ccc2nc(Cc3ccccc3F)oc2c1)N1CCCC1	-150*
CCC(=O)c1ccc(N2CCC(C)CC2)c(F)c1	-99*
Cc1cc(C)n(CCc2nc(-c3ccc(-c4ccccc4)cc3)cs2)n1	-71*
COC(=O)CCC(=O)Nc1nc(-c2ccccc2)cs1	-65*
O=C1c2ccccc2C(=O)C1c1ccccn1	-105*
Cc1ccc(S(=O)(=O)N2CCCCC2CCNC(=O)C(=O)Nc2ccccc2F)cc1 (stereo not given)	-148*
COc1ccc(C)c2sc(N(CCCN(C)C)C(=O)c3ccc4c(c3)OCCO4)nc12	-97*
CS(=O)(=O)N1CCN(c2nc3ccc(Cl)cc3s2)CC1	-99*
Cc1ccc(OCc2cc(C(=O)N3CCN(c4ccccc4)CC3)no2)cc1C	-155*
Cc1cc(C(=O)CSc2cccc[n+]2[O-])c(C)n1-c1ccccc1	57
COc1ccc2nc(N(CCN(C)C)C(=O)c3ccc4c(c3)OCCO4)sc2c1	-72*
COc1ccc(/C(C)=N/Nc2nc3ccccc3nc2C)cc1	-67*
Cn1ccnc1SCC(=O)c1ccc(O)cc1	-65*
Clc1ccc(Cc2noc(-c3cccs3)n2)cc1	-132*
CCOc1ccc(/C=N/NC(=O)c2ccccc2NC(=O)c2ccc(OC)cc2)cc1	-71*
O=c1oc(-c2ccccc2)cc(Cl)c1Cl	-198*
Brc1ccccc1C1CC(c2ccccc2)=Nc2ccccc2N1 (stereo not given)	-203*
c1ccc(Cc2nnc(-c3ccccc3)o2)cc1	-120*
Cc1cccc(/C=N/N2CCN(c3ccccc3)CC2)c1	-140*
SMILES	aSyn 5UTR act
O=C(c1ccc(S(=O)(=O)c2ccccc2Cl)c([N+](=O)[O-])c1)N1CCCCCC1	-98*
COc1ccc2nc(N3CCN(C(=O)C4COc5ccccc5O4)CC3)sc2c1 (stereo not given)	-125*
Cc1cccc(NC(=S)NC(=O)c2oc3ccccc3c2C)n1	-144*
O=C(c1cc(COc2ccc(F)c(F)c2)on1)N1CCSCC1	-94*
Clc1cccc(OCc2nnc(-c3ccccc3Br)o2)c1	-68*
O=C(Cn1sc2ccccc2c1=O)NC12CC3CC(CC(C3)C1)C2	-92*
COc1ccccc1OCc1nc2ccccc2[nH]1	-70*
CC(=O)c1ccc(N2Cc3ccccc3C2=NC(=O)c2cccs2)cc1	-69*
COc1cccc(CNc2ncc(Br)cc2Br)c1O	-125*
COc1ccc(CCNC(=O)c2ccc(Cl)cc2Cl)cc1OC	-99*
Cc1oc2c(c1C(=O)c1ccc(Cl)cc1)C(=O)C(=O)c1ccccc1-2	-87*
CSc1nsc(N/N=C/c2ccccc2)c1C#N	-150*
CS(=O)(=O)c1nc(-c2cccs2)cc(C(F)(F)F)n1	-90*
Cc1ccc(-c2onc3ccc(Cl)cc23)cc1	-63*
COc1ccc2oc(C(=O)OCC(=O)NCCN3C(=O)CSC3=O)c(C)c2c1	-71*
COc1cc2ccccc2cc1C(=O)Nc1cccnc1	-139*
O=[N+]([O-])c1ccc(N/N=C/c2c[nH]c3ccccc23)cc1	-139*
CC(=O)Nc1nc2ccccc2n1Cc1ccc(Cl)cc1	51
Cc1cccc(NC(=O)Nc2cccc(C)n2)n1	-95*
COc1ccc2c(=O)c(-c3ccc(OC)c(OC)c3)coc2c1	-97*
COC(=O)/C(=C1/Oc2ccc(C(C)(C)C)cc2S1)C(F)(F)F	-224*
O=C(Nc1nnc(-c2ccccc2F)s1)Nc1ccccc1F	-155*
O=C(c1cc(-c2ccc3c(c2)OCO3)on1)N1CCCCC1	61
Cc1cc(C(=O)CN2C(=O)c3ccccc3S2(=O)=O)c(C)n1CC1CCCO1 (stereo not given)	111
NC(=O)c1ccccc1NC(=O)/C=C/c1cccc(Cl)c1	-133*
SMILES	aSyn 5UTR act
Cc1cc(C)nc(N/N=C/c2sccc2C)n1	-82*
COc1cc(NC(=O)c2cccs2)cc(OC)c1	-90*
CCOc1ccc2nc3cc(NCc4ccc(OC)cc4)ccc3c(N)c2c1	109
Fc1ccc(CSc2ccc(-c3ccco3)nn2)cc1	-153*
O=C(Nc1ccc(Br)cc1)c1ccc2ncsc2c1	-128*
O=C(Nc1ccc(Cl)cc1)c1ccc(Br)cc1F	-123*
CC1CCc2c(sc(NC(=O)c3nc4ncccn4n3)c2C#N)C1 (stereo not given)	-148*
CCN1C/C(=C/c2ccc(OC)c(O)c2)C(=O)/C(=C/c2ccc(OC)c(O)c2)C1	116
O=C(Nc1nc(-c2cccc(Br)c2)cs1)Oc1ccccc1	-101*
CCNC(=S)NNC(=O)c1csc(C(C)C)c1	-76*
CCCC1=[N+](CC(=O)c2ccccc2)CCn2c(C)ccc21	-74*
Clc1ccccc1/C=N/Nc1cc(N2CCOCC2)ncn1	-151*
O=C(/C=C/Nc1ccc(Oc2ccccc2Cl)cc1)c1ccco1	-184*
Cc1ccc(NC(=O)NC(=S)NC(=O)c2ccccc2)cc1	-125*
O=C(NCCCN1CCCCC1)c1ccc2c(=O)n(CCc3ccccc3)c(=O)[nH]c2c1	-82*
NC(=O)CSc1nc(-c2ccccc2Cl)ns1	-121*
CCCCc1nc2cc(C(=O)N3CCCCC3C(=O)OC)ccc2o1 (stereo not given)	-98*
COc1ccc(COC(=O)c2cc([N+](=O)[O-])ccc2N2CCOCC2)cc1F	68
CN(C)c1ccc(NC(=O)Nc2cccc3ccccc23)cc1	-77*
CCOC(=O)c1ccc(N2Cc3ccccc3C2)cc1O	-122*
Cc1ccn2cc(-c3cnoc3C)nc2c1	-97*
Cc1ccc(-c2nc3ncccc3o2)cc1N	-106*
COc1ccc(-c2noc(-c3ccoc3C)n2)cc1	-143*
CCc1cccc(NC(=O)Nc2ccc3c(c2)OCO3)c1	-65*
O=C(Nc1ccc(N2CCN(C(=O)c3cccs3)CC2)cc1)c1ccc([N+](=O)[O-])o1	106
SMILES	aSyn 5UTR act
COc1ccc(CNc2nc(-c3ccccc3)nn2C(=O)c2ccc([N+](=O)[O-])cc2)cc1	-120*
O=C(c1ccccc1)c1ccc(Cn2cc(-c3ccccc3)nn2)cc1	-135*
CCc1ccccc1NC(=O)c1cc2ncc(Br)cn2n1	-79*
O=C(Nc1ccccc1)N1CC=C(c2ccccc2)CC1	-177*
COc1ccc(NC(=O)c2cc3ccccc3o2)cn1	-216*
Cc1cccc2c(C(=O)N3CCN(c4ccccc4)CC3)cc(-c3ccncc3)nc12	94
CCN=c1scc(-c2ccco2)n1/N=C/c1ccc(O)cc1	-173*
COc1ccc(-c2noc(CCCC(=O)O)n2)cc1	89
COc1ccccc1C(=O)NNC(=O)c1cccc(Cl)c1	-66*
CCCOc1ccc(C(=O)Nc2ccccc2[N+](=O)[O-])cc1	-401*
O=C(c1cnn(-c2ccccc2)c1)c1cc(F)ccc1O	-163*
Cc1nc(Nc2ccc3c(c2)OCCO3)c2c(C)c(C)sc2n1	-72*
Clc1cccc(Cl)c1Cn1ccc(C2CC2)n1	-100*
Cc1ccc2[nH]c(=O)c(-c3nc4cc(C)ccn4c3NCc3ccco3)cc2c1	-78*
O=C(NCCc1ccccc1)c1cnc2ccccc2n1	-99*
Cc1nonc1NC(=O)c1oc2ccc(F)cc2c1C	-73*
OCCN(Cc1ccccc1)CC(O)COc1ccc(-c2ccccc2)cc1 (stereo not given)	-96*
Cc1ccc(NC(=O)Cc2nc(CSc3nnc(-c4ccc5c(c4)OCO5)o3)cs2)cc1	-77*
COc1ccc(-c2csc(NC(=O)c3ccccc3NS(=O)(=O)c3ccc(F)c(F)c3)n2)cc1	74
O=C(Nc1ccc2oc(-c3cccnc3)nc2c1)c1ccc([N+](=O)[O-])o1	-97*
